Bioassay records from PubChem BioAssay.
S1P2 antag = human S1P2 receptor antagonists, primary screen, cell-based; hit rate 0.21% among 97,000; cell-based S1P2 antagonist assay, inhibition at 5 uM; inhibition, % at 5 µM; in the data active = inhibition above about 45%;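 note: CRE beta-lactamase reporter cells expressing human S1P2 stimulated with S1P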
PLAP act = PLAP enzyme activators, biochemical, luminescence, HTS; Alkaline phosphatase, placental type (Homo sapiens), P05187; purified PLAP enzyme, luminescent substrate read-out; hits give high values; activation fold at 20 µM; hit rate 1.2% among 96,000; AID 696, 2007; in the data active = activation fold above about 2
Target sequence (P05187 whole entry, looked up): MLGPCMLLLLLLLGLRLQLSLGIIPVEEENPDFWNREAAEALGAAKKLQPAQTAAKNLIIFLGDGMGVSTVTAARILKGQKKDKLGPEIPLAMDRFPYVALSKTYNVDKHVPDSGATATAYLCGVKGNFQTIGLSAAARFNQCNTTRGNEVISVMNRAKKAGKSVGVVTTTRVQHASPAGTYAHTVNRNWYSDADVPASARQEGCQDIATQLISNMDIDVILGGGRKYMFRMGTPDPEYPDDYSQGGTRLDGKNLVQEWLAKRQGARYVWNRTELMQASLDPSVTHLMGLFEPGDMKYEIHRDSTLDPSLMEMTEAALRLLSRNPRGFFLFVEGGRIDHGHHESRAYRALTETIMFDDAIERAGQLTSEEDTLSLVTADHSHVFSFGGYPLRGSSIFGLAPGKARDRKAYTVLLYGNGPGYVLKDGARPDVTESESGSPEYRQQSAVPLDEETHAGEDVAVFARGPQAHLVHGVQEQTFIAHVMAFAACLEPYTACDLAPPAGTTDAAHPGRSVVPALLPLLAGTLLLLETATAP
GALR2 blocker = GALR2 antagonists in receptor-expressing cells, primary screen | Galanin receptor type 2 (Homo sapiens), O43603 | antagonist mode | inhibition, % at 4 µM | hit rate 0.39% among 140,000; in the data active = inhibition above about 27%;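 note: cells stimulated with galanin 1-16 at roughly its EC80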
S1P2 agonist = S1P2 receptor agonists, primary screen, cell-based; Sphingosine 1-phosphate receptor 2 (Homo sapiens), O95136; S1P2-expressing cell line, agonist reporter read-out; activation, % at 4.5 µM; hit rate 0.46% among 97,000; AID 729, 2007; in the data active = activation above about 16%
GALR2 ag = GALR2 receptor agonists, primary screen, cell-based. AID 803, 2007. hit rate 0.48% among 140,000. GALR2-expressing cells, agonist activation read-out. Galanin receptor type 2 (Homo sapiens), O43603. activation, % (concentration not given with the values); in the data active = activation above about 5%, passing the limit was not always enough
Large screens that a line does not name were inactive. Only some compounds are listed: those with a hit (about 2% of all), similar ones and a draw of the others.

COc1ccc(N=C2S/C(=C\c3ccc(N4CCOCC4)o3)C(=O)N2CCc2c[nH]c3ccccc23)cc1	S1P2 antag 48
Oc1ccc(-c2nc3c4c(ncn3n2)-c2ccccc2CC42CCCC2)cc1	none (no result: S1P2 antag, PLAP act, S1P2 agonist)
Clc1ccc(Nc2nc3ccccc3n3nnnc23)cc1	none
CCOC(=O)COc1ccc(/C=C2\NC(=S)N(CC)C2=O)cc1	none (no result: S1P2 antag, PLAP act, S1P2 agonist)
O=c1c2[nH]c3ccccc3c2ncn1CCC1=CCCCC1	none
CCOC(=O)c1sc(Nc2nc3c(OC)cccc3s2)nc1C	GALR2 ag 46 (no result: S1P2 antag, S1P2 agonist)
Cn1cc(Br)c(C(=O)NNC(=O)c2cccc(Br)c2)n1	PLAP act 2.3
Cn1c(N)c(C(=O)COC(=O)CSc2ccc(Cl)cc2)c(=O)n(C)c1=O	none (no result: S1P2 antag, PLAP act, S1P2 agonist)
Cc1cccc(C)c1NC(=O)c1cn(-c2ccccc2)nc1-c1ccccc1	none (no result: S1P2 antag, PLAP act, S1P2 agonist)
Cc1ccc2c(c1)c(-c1ccccc1)nc1nncn12	none (no result: S1P2 antag, S1P2 agonist)
Cc1ccc(-c2cc(-c3ccccc3[N+](=O)[O-])[nH]n2)c(O)c1	PLAP act 2
Cc1ccc(C)c(NC(=S)NNC(=O)c2csc(C)c2C)c1	none (no result: S1P2 antag, PLAP act, S1P2 agonist)
COc1ccc(Nc2nc(N3CCCCC3)c3ccccc3n2)cc1	S1P2 antag 56
Cc1c(N=C2SCC(=O)N2/N=C\c2ccc(Br)cc2)c(=O)n(-c2ccccc2)n1C	none (no result: S1P2 antag, PLAP act, S1P2 agonist)
CSc1nc(N)c(C#N)c(-c2ccc(Cl)cc2)c1C#N	none
NC(=O)C1CCN(C(=O)Nc2ccccc2)CC1	none (no result: PLAP act)
CC(C)c1nc2sc3c(NCc4ccco4)ncnc3c2c2c1COC(C)(C)C2	S1P2 agonist 20
CC(=O)c1ccc(-n2nnnc2SCC(=O)NNC(=O)c2ccco2)cc1	PLAP act 2.2
Cc1ccc(NC(=O)Cc2nn(C)c(=O)c3ccccc23)cc1F	S1P2 antag 67
Cc1ccc(NC(=O)CN(C)Cc2nc3ccccc3c(=O)[nH]2)c(Br)c1	PLAP act 2.2
c1ccc(C(c2ccccc2)N2CCN(c3nc4ccccc4n4cnnc34)CC2)cc1	S1P2 agonist 24
Cc1ccc(C)c(NC(=S)NNC(=O)c2ccc(Br)o2)c1	PLAP act 2.3
N#CC1=C(S)N=C(N)C(c2nc(-c3ccccc3)cs2)C12CCCC2 (configuration not stated)	PLAP act 2.5
Cc1cc(C(F)(F)F)nn1CC(=O)NNC(=S)Nc1ccc(Cl)cc1	none
CCOc1ccccc1NC(=O)Cn1nnc(-c2ccc(OCC)c(OCC)c2)n1	none
CC(C)Cn1c(N)c(C(=O)COC(=O)c2ccc3ccccc3n2)c(=O)n(C)c1=O	S1P2 agonist 22 (no result: PLAP act)
O=C(O)c1ccccc1-c1ccccc1C(=O)NCCCO	none
CCOC(=O)c1ccc(N2C(=O)c3n[nH]c(-c4ccco4)c3C2c2ccc([N+](=O)[O-])cc2)cc1 (configuration not stated)	none (no result: S1P2 antag, PLAP act, S1P2 agonist)
Cc1ccc(C)c(NC(=S)NC(NC(=O)Cc2cccc3ccccc23)C(Cl)(Cl)Cl)c1 (configuration not stated)	S1P2 agonist 26 (no result: PLAP act)
Cc1cc(C)nc(NC2=NCC(=O)N2c2cc(Cl)cc(Cl)c2)n1	none
c1csc(Cc2nn3c(-c4n[nH]c5c4CCC5)nnc3s2)c1	PLAP act 2.1
COc1ccc(Nc2nc(Nc3ccc(OC)cc3)nc(-n3[nH]c(=O)c(C)c3C)n2)cc1	GALR2 ag 73
COc1cccc(N2C(=O)C3C(C2=O)C2C=CC3C23CC3)c1 (configuration not stated)	none
COc1ccc(S(=O)(=O)n2nc(C)cc2C)c(C)c1C	none
COc1cccc(Nc2nc(-c3ccc4c(c3)OCCO4)cs2)c1	S1P2 agonist 41
Cc1cccc(C2(c3cccc(C)c3)CC2C(=O)Nc2ccc([N+](=O)[O-])cc2O)c1 (configuration not stated)	none (no result: S1P2 antag, PLAP act, S1P2 agonist)
O=C(Nc1ncccc1O)c1cccc(S(=O)(=O)N2CCc3ccccc32)c1	PLAP act 2.5
CCOc1ccc(N(CC(=O)Nc2ccccc2C(=O)N2CCOCC2)S(=O)(=O)c2ccc(F)cc2)cc1	none (no result: S1P2 antag, PLAP act, S1P2 agonist)
Cc1cc(C)n(-c2nc(NCCCO)c3c4c(sc3n2)CCCC4)n1	GALR2 ag 36
Cc1ccc(CNC(=O)c2cnccn2)cc1	none (no result: S1P2 antag, PLAP act, S1P2 agonist)
Cc1ccc(C2=NNC(C(O)C(O)C(O)CO)S2)cc1 (configuration not stated)	PLAP act 2.4
CCC(CO)[n+]1c(C)cc(/C=C2\Sc3ccccc3N2Cc2ccccc2)cc1C (configuration not stated)	none (no result: S1P2 antag, PLAP act, S1P2 agonist)
CCCCn1c(NC(=O)CC)c(C#N)c2nc3ccccc3nc21	none
O=C(NCCN1CCc2ccccc2C1)Nc1ccc(F)cc1	none (no result: S1P2 antag, S1P2 agonist)
Cc1ccccc1NC(=O)C(C#N)Cc1cccnc1 (configuration not stated)	none
c1cnc(N2CCN(c3nc4ccccc4n4cnnc34)CC2)nc1	none
O=S(=O)(c1ccc2nc(COc3ccccc3)[nH]c2c1)N1CCOCC1	PLAP act 2 (no result: S1P2 antag, S1P2 agonist)
COc1ccc(OC)c(NC(=O)CNC(=O)c2cccs2)c1	none
C=C(C)Cn1c(SCCCO)nc2c1c(=O)[nH]c(=O)n2C	none
CCCN(CCC)c1ncnc2nc[nH]c12	PLAP act 2.3 (no result: S1P2 antag, S1P2 agonist)
Nc1nc(-c2ccccc2)cs1	none
COc1ccc(-c2cc(N)n(S(=O)(=O)c3ccc(F)cc3)n2)cc1OC	none
O=c1oc2c(CN3CCCCC3)c(O)ccc2cc1-c1nc2ccccc2[nH]1	PLAP act 2.2 (no result: S1P2 antag, GALR2 blocker, S1P2 agonist, GALR2 ag)
Cc1cccc(NC(=S)NNC(=O)c2ccco2)c1	PLAP act 2.1
COc1ccc2c(C)cc(Sc3nnnn3-c3ccccc3)nc2c1	none (no result: S1P2 antag, PLAP act, S1P2 agonist)
C=C(C)Cn1c(Sc2nc3ccccc3[nH]2)nc2c1c(=O)[nH]c(=O)n2C	PLAP act 2.1
c1ccc(-c2n[nH]c(-c3ccccn3)n2)nc1	PLAP act 2.8
CN(Cc1ccccc1)c1ccc(N2C(=O)CCCC2=O)cc1[N+](=O)[O-]	none (no result: S1P2 antag, PLAP act, S1P2 agonist)
COC(=O)c1c(NC(=S)Nc2ccc(F)cc2[N+](=O)[O-])sc2c1CCCCC2	none (no result: S1P2 antag, PLAP act, S1P2 agonist)
O=C(Nc1c(Cl)ccc2nsnc12)c1cccnc1	none (no result: S1P2 antag, PLAP act, S1P2 agonist)
Cc1ccc(C(=O)NNC(=O)c2ccc(SCC3CCCO3)c([N+](=O)[O-])c2)cc1 (configuration not stated)	none
O=S(=O)(c1ccc2nc(Cc3ccccc3)[nH]c2c1)N1CCOCC1	PLAP act 2.2
CCOC(=O)/C(C#N)=C/c1cn(CCOc2ccc(OC)cc2)c2ccccc12	none (no result: S1P2 antag, PLAP act, S1P2 agonist)
CCCCS(=O)(=O)/C=C\C=C/S(=O)(=O)CCCC	S1P2 antag 97, GALR2 blocker 104
CCOC(=O)c1c2n(c3c(NCc4ccccc4)ncnc13)CCCC2	PLAP act 2.5
COC(=O)c1c(C)[nH]c(C(=O)/C=C/c2cccc(Cl)c2)c1C	none (no result: S1P2 antag, PLAP act, S1P2 agonist)
Cc1cccc(NC(=O)c2cc(S(=O)(=O)NCc3ccco3)ccc2F)c1C	none
